Screening data (PubChem)
Mdm2 MdmX PPI = inhibitors of human Mdm2/MdmX interaction; SaOS-2 split-luciferase Mdm2/MdmX complementation, luminescence; inhibition, % at 8 µM; 330,000 compounds, 3% hits;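 active = inhibition of at least 50% at 8 µM in the primary screen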
Target sequence (O15151 whole entry, looked up): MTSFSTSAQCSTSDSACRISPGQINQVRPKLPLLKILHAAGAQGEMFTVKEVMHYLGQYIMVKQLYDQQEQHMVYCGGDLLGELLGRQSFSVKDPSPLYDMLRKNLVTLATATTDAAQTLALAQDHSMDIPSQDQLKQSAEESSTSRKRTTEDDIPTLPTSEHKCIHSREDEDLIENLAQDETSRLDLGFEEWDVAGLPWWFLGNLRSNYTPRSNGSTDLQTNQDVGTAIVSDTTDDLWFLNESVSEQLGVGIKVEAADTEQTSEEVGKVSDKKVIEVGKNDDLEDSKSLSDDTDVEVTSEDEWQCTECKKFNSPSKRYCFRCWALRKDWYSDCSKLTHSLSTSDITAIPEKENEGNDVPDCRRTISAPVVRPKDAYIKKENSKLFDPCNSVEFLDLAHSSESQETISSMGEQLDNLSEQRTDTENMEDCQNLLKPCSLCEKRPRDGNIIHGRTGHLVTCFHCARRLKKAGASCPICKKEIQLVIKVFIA
Target sequence (Q00987 whole entry, looked up): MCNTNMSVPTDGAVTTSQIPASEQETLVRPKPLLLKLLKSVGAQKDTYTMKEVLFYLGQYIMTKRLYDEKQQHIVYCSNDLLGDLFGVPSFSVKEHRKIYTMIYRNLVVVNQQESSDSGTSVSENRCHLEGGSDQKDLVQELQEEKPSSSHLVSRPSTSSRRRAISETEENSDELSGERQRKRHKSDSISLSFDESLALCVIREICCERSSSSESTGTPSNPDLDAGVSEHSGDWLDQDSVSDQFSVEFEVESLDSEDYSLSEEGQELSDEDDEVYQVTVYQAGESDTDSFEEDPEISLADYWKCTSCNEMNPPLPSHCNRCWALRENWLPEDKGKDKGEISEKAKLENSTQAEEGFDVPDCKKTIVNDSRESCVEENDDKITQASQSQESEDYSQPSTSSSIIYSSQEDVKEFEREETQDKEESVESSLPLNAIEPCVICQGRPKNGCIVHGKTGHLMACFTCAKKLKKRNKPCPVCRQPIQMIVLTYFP
aSyn 5UTR inh = 5' untranslated region of α-synuclein, MLPCN primary screen | inhibition, % (tested at 7.5 µM) | alpha-synuclein 5'UTR reporter, inhibitor activity | 300,000 compounds, 0.82% hits | AID 1813; in the data active = inhibition above about 60%;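 note: H4 neuroglioblastoma cells stably carrying SNCA 5'UTR luciferase fusion; 0% = DMSO wells and 100% = positive control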
KLF5 inhibitor = kruppel-like factor 5 inhibition. AID 1700. inhibition, % at 5 µM. 290,000 compounds, 0.23% hits. DLD-1 KLF5 promoter-luciferase reporter, luminescence;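 active = inhibition above a per-plate limit of that plate's mean compound inhibition plus 3 SD, cut at about 60% in these data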;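 note: 0% = DMSO wells and 100% = LY294002 at 200 µM; higher means less KLF5 promoter-driven luciferase light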
Gli-Sufu antag = antagonists of Gli-Sufu signaling. 340,000 compounds, 0.74% hits. inhibition, % at 5 µM. Sufu-KO-LIGHT fibroblasts, Gli luciferase reporter luminescence;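 active = inhibition above about 55%, limit read from the data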;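 note: 0% = DMSO-treated cells and 100% = wells with medium but no cells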
697 NFkB inh = lowers PMA/ionomycin-induced NF-kB signal in 697 B cells; inhibition, % at 4 µM; 330,000 compounds, 0.33% hits; 697 B-cell NF-kB luciferase reporter, 16 h; in the data active = inhibition above about 35%
Jurkat NFkB inh = lowers PMA/ionomycin-induced NF-kB signal in Jurkat cells; 330,000 compounds, 0.53% hits; inhibition, % at 4 µM; AID 435003; PMA/ionomycin-induced NF-kB luciferase reporter, luminescence; in the data active = inhibition above about 50%
Gli antag conf = confirmation of Gli-SUFU pathway antagonists; shares compounds with Gli-Sufu antag; inhibition, % at 5 µM; 2,500 compounds, 40% hits; Sufu-KO-LIGHT cells, Gli luciferase reporter, luminescence;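 active = mean inhibition at 5 µM reaching about 45%, limit read from the data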;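 note: plate controls were DMSO-treated cells for no effect and wells lacking cells for full effect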
SufuKO cytotox = cytotoxic in Gli-SUFU antagonist counter-screen; shares compounds with Gli-Sufu antag; Sufu-KO-LIGHT cells cytotoxicity, ATP luminescence; cytotoxicity, % at 5 µM; 2,500 compounds, 32% hits;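 active = mean cytotoxicity at 5 µM above about 25%, limit read from the data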;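 note: cells exposed to compound overnight for roughly 16 to 18 hours; plate controls were DMSO wells with cells for no effect and medium without cells for full effect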
Wnt3a counter = counter-screen for Gli-SUFU antagonists: Wnt3a reporter inhibition | Wnt-LIGHT cells, Wnt3a-driven luciferase reporter, luminescence | shares compounds with Gli-Sufu antag | 2,500 compounds, 20% hits | inhibition, % at 6.25 µM;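 active = mean inhibition above about 25%, limit read from the data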
* marks the source's active call; other numbers are inactive results; · = no result shown. Compounds with a hit are over-represented: about 4.1% of the library has one in this group of screens.

SMILES | Mdm2 MdmX PPI | aSyn 5UTR inh | KLF5 inhibitor | Gli-Sufu antag | 697 NFkB inh | Jurkat NFkB inh | Gli antag conf | SufuKO cytotox | Wnt3a counter
COc1ccc(C#Cc2ccc3c(c2)c(=O)c2ccccc2n3C)cc1 | 4.8 | -124.6 | 9.6 | -6.2 | -13.3 | 9.3 | · | · | ·
O=C(CN1CCN(S(=O)(=O)c2ccccc2)CC1)NC(=O)NCc1ccco1 | 8.4 | 8.6 | -26.9 | 5.5 | 20.9 | 3.3 | · | · | ·
N#C/C(=N\Nc1ccccc1Cl)C(=O)c1ccccc1 | 30.7 | 14.0 | -10.8 | 29.7 | -13.3 | 6.3 | · | · | ·
Cc1ccc(C(C)NC(=O)c2cc3ccccc3oc2=O)cc1C (centres undefined) | 6.6 | -10.8 | -42.8 | -15.9 | 4.0 | 7.8 | · | · | ·
CSc1nnc(Cn2c(=O)sc3ccccc32)n1-c1ccccc1C | 11.4 | 8.5 | -30.7 | 51.8 | -11.9 | 6.4 | 23.5 | 0.2 | -3.6
Cc1cccc(OCC(=O)Nc2ccc3c(c2)nc(CCN2CCN(c4ccccn4)CC2)n3C)c1 | 31.2 | -20.8 | -11.9 | 53.2 | -43.9 | 9.1 | · | · | ·
c1ccc(Cc2cc(-c3ccccc3)on2)cc1 | -11.2 | -129.5 | -36.9 | 95.7* | -53.0 | -58.3 | -68.0 | 18.9 | -143.9
CC(C)(C)c1ccc2c(c1)OC(C(=O)N/N=C\c1ccc[nH]1)CO2 (centres undefined) | 16.9 | 5.2 | -8.3 | 89.6* | -16.6 | 6.1 | 91.5* | 9.1 | -13.7
Cc1c(Cl)cccc1NC(=O)CCN1CCC(C(N)=O)CC1 | -1.6 | -10.2 | -36.1 | 57.2* | 14.9 | 2.7 | 21.4 | 2.6 | 18.6
Cc1nn(-c2ccccc2)c(Cl)c1/C=N/NC(=O)c1cccc(S(=O)(=O)N2CCCC2)c1 | 0.7 | -7.4 | 12.8 | 5.9 | -41.3 | 10.6 | · | · | ·
CCNC(=S)N1CCNC(=O)C1CC(=O)OC (centres undefined) | -10.8 | -6.2 | -11.8 | 30.1 | 6.7 | -2.8 | · | · | ·
C=C(C)Cc1c(C)c(C#N)c2[nH]c3ccccc3n2c1=O | 4.2 | 5.0 | -15.8 | 9.0 | -2.6 | -16.5 | · | · | ·
COc1nc(NCCC2=CCCCC2)nc(OC)n1 | 1.3 | 3.1 | 14.4 | 98.7* | -3.6 | 5.5 | 17.9 | 2.6 | -20.4
CC(=O)Nc1cccc(NS(=O)(=O)c2cc3c4c(c2)CCN4C(=O)CC3)c1 | 6.6 | -10.5 | · | -0.4 | 9.6 | -8.8 | · | · | ·
CC(C)(C)n1ncc2c(=O)n(Cc3cccc(Cn4cnc5c(cnn5C(C)(C)C)c4=O)c3F)cnc21 | 36.3 | · | · | 77.0* | -0.6 | -2.4 | 78.1* | 37.7* | 17.8
Cc1nnc(NC(=O)c2nn(CC(C)C)c(=O)c3ccccc23)s1 | 6.3 | 20.1 | -10.8 | 7.1 | 21.0 | 4.9 | · | · | ·
O=C(CSc1nnnn1-c1ccc(Cl)cc1)N1CCNC1=O | -5.0 | · | · | -10.2 | -0.2 | 0.5 | · | · | ·
Cc1cccc(NC(=O)Cn2cc(C(=O)C3CC3)c3ccccc32)c1C | 14.0 | -10.8 | -12.5 | 79.9* | 7.8 | 15.0 | 83.4* | 33.3* | -13.4
CCCC1C(=O)Nc2ccccc2N1C(=O)c1cccc(C)c1 (centres undefined) | 7.9 | 10.8 | 8.0 | 71.4* | 6.8 | -13.2 | 15.5 | 17.4 | -0.8
Nc1ccc(O)cc1C(=O)OCC(=O)c1ccc(C2CCCCC2)cc1 | · | -36.6 | -9.1 | 65.8* | · | · | 66.4* | 32.6* | 29.3*
O=C(CSCc1ccc(Cl)cc1Cl)Nc1ccccc1C(=O)Nc1ccc(C(=O)O)cc1 | 29.5 | 10.2 | -16.6 | 53.9 | -13.0 | 22.5 | 21.4 | 7.5 | 4.6
CC(Sc1nc2ccccc2c(=O)n1C)C(=O)N(C)C1CCCCC1 (centres undefined) | 19.5 | -0.8 | · | 71.9* | -51.3 | 23.3 | 61.3* | 17.6 | 10.2
Nc1ccc(C(=O)N/N=C\c2ccc(OC(=O)c3ccccc3Cl)cc2)cc1 | 24.7 | -11.8 | 5.2 | -4.3 | 4.0 | -3.8 | · | · | ·
Cc1ccsc1/C=N/n1c(-c2ccncc2)n[nH]c1=S | 2.6 | 17.3 | -10.2 | 56.1* | -10.2 | -5.6 | 10.4 | 7.2 | 1.4
S=C(Nc1ccccc1)Nc1ccc(OCc2ccc(Cl)cc2Cl)cc1 | 23.1 | 96.3* | 26.7 | 57.8* | 4.0 | -2.4 | 68.0* | 28.6* | 102.9*
SMILES | Mdm2 MdmX PPI | aSyn 5UTR inh | KLF5 inhibitor | Gli-Sufu antag | 697 NFkB inh | Jurkat NFkB inh | Gli antag conf | SufuKO cytotox | Wnt3a counter
CC(=O)Nc1ccc(O)c(-c2nc3ccccc3s2)c1 | -29.0 | -326.2 | -38.3 | -27.1 | -27.8 | -24.5 | · | · | ·
Nc1cc2nc[nH]c2cc1N | 11.0 | -100.1 | -26.4 | 62.6* | -8.7 | 0.3 | 9.3 | 5.0 | -10.4
Cn1c(=O)n(C)c2cc3[nH]cnc3cc21 | 18.5 | -32.5 | -56.7 | 6.7 | -3.1 | -11.3 | · | · | ·
CC1CN(C(=O)CCc2cc(C(C)(C)C)c(O)c(C(C)(C)C)c2)CC(C)O1 (centres undefined) | -3.1 | -2.8 | -11.0 | 66.1* | 5.6 | 6.9 | 86.3* | 30.7* | 28.6*
O=C(NC1CCCCC1)C(c1cccnc1)N(C(=O)CCl)c1ccc(F)cc1 (centres undefined) | · | -94.0 | 3.0 | 6.7 | · | · | · | · | ·
CC1CC(C)CN(C(=O)c2nn(C)c3c2CS(=O)(=O)c2ccccc2-3)C1 (centres undefined) | 8.2 | -6.9 | -20.1 | 53.1 | -2.5 | 9.2 | 5.1 | 12.8 | -22.4
O=C(Cn1c(=O)oc2ccccc21)Nc1ccc(S(=O)(=O)N2CCCCC2)cc1 | 7.8 | -9.8 | 9.6 | 54.0 | 1.6 | -11.0 | 10.7 | 6.5 | -21.4
COc1ccc(C(=O)NNC(=O)CSc2nnc3ccccn23)cc1OC | 13.2 | · | · | 10.5 | 16.4 | -1.5 | · | · | ·
Cc1ccc2nc(/C(C#N)=C\c3ccc(N4CCCCC4)c([N+](=O)[O-])c3)[nH]c2c1 | 14.8 | -44.6 | -61.3 | 50.0 | 3.2 | -2.2 | 35.8 | 9.6 | -78.5
COc1ccc(S(=O)(=O)NC2CCCCCC2)cc1C(N)=O | 26.1 | -0.5 | 0.0 | 63.1* | -3.2 | 5.6 | 7.3 | 24.7 | -49.7
CCC(CC)CN1C(N(C)C)=NC[C@@H]1CC(C)C | 25.6 | · | · | 56.1* | 5.1 | 2.7 | 50.6* | 16.4 | 24.8
Cc1ccc(-n2c(-c3ccc(Cl)cc3)c[n+]3c2CCC3)cc1 | 30.4 | -3.8 | 4.4 | 76.2* | 18.1 | 21.4 | 77.2* | 37.4* | 7.2
Cc1ccc(CNC(=O)COc2ccc(S(=O)(=O)N3CCOCC3)cc2)cc1 | 10.0 | -4.7 | · | -9.5 | -5.3 | 10.0 | · | · | ·
CCOC(=O)c1cc(NC(=O)COc2ccc([N+](=O)[O-])cc2)cc(C(=O)OCC)c1 | 22.7 | 23.8 | -32.0 | 62.6* | 21.4 | 10.0 | 25.5 | 2.4 | -25.2
COCCN(C(=O)c1csnn1)C(C(=O)NC1CCCCC1)c1ccccc1F (centres undefined) | -6.9 | -5.5 | 27.1 | -5.8 | 4.3 | 4.5 | · | · | ·
COc1ccc(C(=O)COC(=O)CN2C(=O)c3ccccc3C2=O)c(OC)c1 | -1.0 | -12.0 | -21.1 | -0.1 | 13.0 | 11.3 | · | · | ·
CN(C)S(=O)(=O)c1cccc(C(=O)OCC(=O)Nc2sccc2C#N)c1 | 4.9 | -16.8 | -29.1 | 98.8* | -4.3 | -1.9 | 16.7 | 5.1 | -64.6
